Laboratory results taken from ChEMBL document CHEMBL3988442, “University of Dundee, Small-Polar-MMV Screening Library” (2021).
The campaign covered roughly 48,000 compounds. About 13,000 (27%) showed an effect of 50% or more. The list shows a part of the results.

Each compound was assayed on Wolbachia pipientis (assay: Anti-Wolbachia Cell-Based Screen). Conditions: 5 µM.
Assay type: functional
Design: scale not given: in the data most compounds retested in dose-response had high values

Row | SMILES | Percent Effect [%]
1 | O=C(NCC1CCOC1)c1cc(-c2cccc(Cl)c2)[nH]n1 (stereo not given) | -2.907
2 | CCc1nc2n(n1)CC(NCC(=O)Nc1cc(C)on1)CC2 (stereo not given) | -10.03
3 | CC(C)N(C)Cc1n[nH]c2c1CCN(C(=O)c1ccc[nH]1)C2.O=C(O)C(F)(F)F | 99.94
4 | NC(=O)[C@H]1CCCN(c2nccc(-c3c[nH]nc3-c3cccnc3)n2)C1 | 113.5
5 | Cc1ccccc1-c1cncc(C2CCN(C)CC2)n1 | -14.26
6 | Cc1ccc(S(N)(=O)=O)cc1C(=O)N1C[C@@H](CN(C)C)[C@@H](CO)C1 | 4.643
7 | Cc1nc(CN(Cc2ccc3c(c2)OCCO3)C2CCCC2)no1 | 158.9
8 | COc1cc(C2CC(=O)NCc3nc4sccn4c32)cc(OC)c1O (stereo not given) | -15.83
9 | CCc1cnc(C)nc1NCc1nc(COC)no1 | 13.28
10 | COCCN(Cc1ccccc1)c1cc(C)ncn1 | -9.961
11 | CCCOC1CCCN(c2ncnc3c2CCN(C(=O)C2CC2)C3)C1 (stereo not given) | 1.517
12 | Nc1ccnc(N2CCC(CCc3ccccc3)(C(=O)O)CC2)n1 | -1.622
13 | CC(C)NC(=O)C1CCc2nnc(C(C)(C)C)n21 (stereo not given) | 100.1
14 | CCN(Cc1ccncc1)c1cc(C2CCNCC2)nc(C)n1 | 95.16
15 | CCOCC1CC2(CCN(C(=O)C3CC=CC3)CC2)CO1 (stereo not given) | -13.65
16 | Cc1cc(C)n(CC2CCCCN2Cc2cscn2)n1 (stereo not given) | 2.934
17 | O=C(c1cnccn1)N1CCC2(CCCN(Cc3ccoc3)C2)C1 (stereo not given) | 7.611
18 | Cc1cccc(NC2CCN(C(=O)Nc3ccc(F)c(F)c3)CC2)n1 | 86.81
19 | Cc1cnn(CC2CCCN2C(=O)c2nccc3ccccc23)c1 (stereo not given) | -8.549
20 | CCn1ccnc1S(=O)(=O)Cc1ccc(C(N)=O)cc1 | -8.81
21 | N[C@@H]1CCN(Cc2ccc(-c3nc(-c4cccnc4)cc(=O)[nH]3)cc2)C1 | 4.047
22 | CNc1cc(CCNC(=O)C2CCCC2)nc(-c2ccccn2)n1 | 117
23 | O=C1NCCN1C1CCCN(Cc2nnc(-c3ccc(F)cc3)o2)C1 (stereo not given) | 8.098
24 | Cc1cc2nc(CO[C@H]3CN(C4CCC4)C[C@H]3F)[nH]c2cc1C | -5.771

Row | SMILES | Percent Effect [%]
25 | O=C(O)c1cc2n(n1)CCCN(C(=O)CCc1c[nH]c3ccccc13)C2 | -8.48
26 | COCCCN1CC2(CCC1=O)CCN(Cc1cc(C(C)C)no1)CC2 | -3.554
27 | COc1cc(CN(C)C(=O)Cc2c(C)nn(C)c2C)ccc1OC(F)F | -29.22
28 | CN(Cc1ccccc1)CC1(O)CCCN(CC(C)(C)C)C1=O (stereo not given) | 2.381
29 | CCc1c(C)nc2cc(C3CCN(Cc4ccc(F)cc4)C3)nn2c1O (stereo not given) | 99.62
30 | CCN1CCc2[nH]cnc2C12CCN(c1ccc(Cl)c(C(=O)O)n1)CC2 | -7.204
31 | O=c1[nH]c(-c2ccccn2)nc2c1CCN(Cc1cccc(O)c1)C2 | 110.8
32 | COc1cccc(-c2ccc(CNC(=O)c3ccc(=O)n(C)c3)cc2)c1 | 0.1145
33 | Cc1cc(C)nc(NC2CC(=O)N(C)C2)n1 (stereo not given) | -15.96
34 | CCSC(C)C(=O)N1CCC(c2nn(C)c(=O)n2-c2ccccc2)CC1 (stereo not given) | -5.623
35 | Cc1noc(C)c1CN1C[C@@H](C(=O)O)[C@H](c2ccccc2)C1 | -10.93
36 | Cn1c(Cn2ncc(N3CCCC3)cc2=O)nc2ccccc21 | 114.5
37 | N#Cc1ccc(N2CCCN(c3nccs3)CC2)nc1 | -14.61
38 | CC(C1CC1)N(C)C(=O)CCn1cccn1 (stereo not given) | -12.77
39 | COc1ccc(C)cc1-n1c(COC(C)C)n[nH]c1=O | 0.04984
40 | CCC(NS(C)(=O)=O)c1ccccc1C (stereo not given) | -2.544
41 | Cc1nccn1CCCC(=O)N1CCC(N(C)c2cccnn2)CC1 | 114.4
42 | Cc1nc(C)n(C2CCCN(C(=O)CCc3ccncc3)C2)n1 (stereo not given) | 4.522
43 | CCc1ccc(CN2CCN(CCOC)[C@@H]3CS(=O)(=O)C[C@@H]32)cc1 | -8.66
44 | O=C(NCCc1cccs1)[C@]12COC[C@H]1CN(C1CCOCC1)C2.O=C(O)C(F)(F)F | -30.21
45 | CCC(C)(C)NC(=O)Cn1nc(C)nc1-c1cccc(C)c1 | -9.782
46 | c1cc(C2CCN(c3cnccn3)CC2)ncn1 | 111.8
47 | CN(C)Cc1nnc(C2CCN(c3ncccc3Cl)CC2)n1C1CC1 | -16.88
48 | Cc1nn(C)c(C)c1CCNC(C)c1ccc(-n2ccnc2C)cc1 (stereo not given) | -1.532

Row | SMILES | Percent Effect [%]
49 | CNC(=O)NC(=O)C(NCc1cccs1)c1ccccc1 (stereo not given) | -60.87
50 | Cn1cc(C2CCCN2C(=O)c2cnc(-c3ccco3)s2)cn1 (stereo not given) | 97.73
51 | CCC(C)c1csc(NC(=O)c2sc(-c3nnc[nH]3)nc2C)n1 (stereo not given) | -26.52
52 | CCN(CC)c1ccc(C(=O)NCC2(C(N)=O)CCOCC2)cn1 | -5.685
53 | O=C(COc1ccc2cccnc2c1)N1CCN[C@H]2CS(=O)(=O)C[C@H]21 | 2.711
54 | COc1ncccc1CNC(=O)N(Cc1ccccc1F)C1CC1 | -13.4
55 | O=C(c1cc[nH]n1)N1CCc2ncnc(N3CCSCC3)c2CC1 | 19.12
56 | CN(CCc1ccccc1)c1cnn(C)c(=O)c1Br | 67.25
57 | COc1ccc(OC)c(CCC(=O)Nc2cc(C)n[nH]2)c1 | -33.89
58 | Cc1nn(C)cc1C(C)Nc1ncc(C(N)=O)cc1Cl (stereo not given) | -11.95
59 | COc1ccc(F)cc1S(=O)(=O)NCCn1cnc(C)cc1=O | 77.48
60 | Cc1cnn(C2CCCN(C(=O)c3cc[nH]n3)C2)c1 (stereo not given) | -3.499
61 | CC(C)[C@H]1CN(Cc2c[nH]cn2)C[C@@H]1NC(=O)CC1CCC1 | -5.041
62 | O=C1C[C@H]2CC[C@@H](CN1)N2C(=O)CCc1ccccc1 | 110.6
63 | CCNc1cc2c(nn1)CCN(C(=O)c1cc3ccccc3[nH]c1=O)C2 | -5.583
64 | O=c1[nH]c2nc(NC3CC3)ncc2c(=O)n1-c1ccc(F)cc1 | 8.247
65 | Cc1nn(CCC#N)c(C)c1[C@@H]1C=C[C@@H](NCc2cccc(Cl)c2)C1 | -10.09
66 | COc1ccc(C(C)N2CCC(CO)CC2)cc1Cl (stereo not given) | 2.465
67 | O=C(NCCNc1ncccn1)c1scnc1Cl | 2.928
68 | CC(=O)N1CCC(=O)N(C2CCCC2)Cc2ccccc21 | 106.7
69 | CN1CCOC(CNCc2coc(-c3ccccc3Cl)n2)C1 (stereo not given) | 105.3
70 | CCC(C)N1CCc2nc(N3CCCC3)nc(NC(C)C)c2C1 (stereo not given) | 120.2
